Laboratory results reported in ChEMBL document CHEMBL4296182, “CO-ADD screening of NIH NCI Diversity Set V”.
For part of these data: Potency and affinity values are given separately.

Key:
[1] = system: Staphylococcus aureus; experiment: Antibacterial activity against Staphylococcus aureus MRSA ATCC 43300 (CO-ADD:GP_020); MIC in CAMBH media using NBS plates, by Resazurin F(560/590); assay type: functional; conditions: Concentration 20 uM, ASSAY_TEST Inhibition of Bacterial Growth, detection method Resazurin, Fluorescence (ex560/em590), MEDIA CAMHB, plate type 384well, CORNING #3640, time 18 hr
[2] = system: Acinetobacter baumannii; experiment: Antibacterial activity against Acinetobacter baumannii ATCC 19606 (CO-ADD:GN_034); MIC in CAMBH media using NBS plates, by Resazurin F(560/590); assay type: functional; conditions: Concentration 20 uM, ASSAY_TEST Inhibition of Bacterial Growth, detection method Resazurin, Fluorescence (ex560/em590), MEDIA CAMHB, plate type 384well, CORNING #3640, time 18 hr
[3] = system: Escherichia coli; experiment: Antibacterial activity against Escherichia coli ATCC 25922 (CO-ADD:GN_001); MIC in CAMBH media using NBS plates, by Resazurin F(560/590); assay type: functional; conditions: Concentration 20 uM, ASSAY_TEST Inhibition of Bacterial Growth, detection method Resazurin, Fluorescence (ex560/em590), MEDIA CAMHB, plate type 384well, CORNING #3640, time 18 hr
[4] = system: Klebsiella pneumoniae; conditions: Concentration 20 uM; ASSAY_TEST Inhibition of Bacterial Growth; detection method Absorption (OD600); MEDIA CAMHB; plate type 384well; NBS; CORNING #3640; time 18 hr
[5] = system: Candida albicans; conditions: 20 µM
[6] = system: Cryptococcus neoformans; conditions: Concentration 20 uM; ASSAY_TEST Inhibition of Fungal Growth; detection method Resazurin; Absorption (OD600-OD570); plate type 384well; NBS; CORNING #3640

SMILES | Inhibition [1] | Inhibition [2] | Inhibition [3] | Inhibition [4] | Inhibition [5] | Inhibition [6]
Nc1nc(N)c2cnnn2n1 | -6.46% | -8.05% | -17.28% | 8.25% | 5.35% | 23.1%
CCC1CCC(C)N(N=O)C1 (centres undefined) | -0.88% | -14.6% | 6.08% | 7.29% | -0.7% | -1.16%
O=S(=O)(F)c1ccc2nc(-c3cccc(Sc4ccccc4)c3)cc(Cl)c2c1 | 0.33% | -14.47% | 10.15% | 9.08% | 7.93% | -2.04%
O=C1N(c2nncs2)CCN1[N+](=O)[O-] | 11.64% | 7.25% | 7.74% | 10.14% | 2.04% | -14.15%
Cc1nccc2c1[nH]c1cc(O)ccc12 | 18.39% | -8.06% | 7.41% | 20.45% | 2.57% | -8.88%
C(=C\c1ccncc1)/c1ccncc1 | -0.23% | -2.33% | 7.13% | 5.66% | -2.45% | -3.12%
O=C1CC(c2ccc(O)cc2)Oc2cc(O)cc(O)c21 (centres undefined) | 9.17% | 6.14% | -5.6% | 10.18% | 4.1% | -1.84%
O=c1nc(C(F)(F)C(F)(F)C(F)(F)F)[nH]o1 | 8.37% | 8.1% | -1.78% | 12.08% | 3.43% | -2.86%
CC(Cc1ccccc1)NC(N)=O (centres undefined) | 1.52% | -11.77% | 14.19% | 16.63% | 1.15% | -7.14%
O=C1CN=C(c2ccc[nH]2)c2cc(Cl)ccc2N1 | 5.67% | 14.08% | -2.95% | 17.48% | 0.21% | -5.64%
COC(=O)c1nc(-c2ccc3c(n2)C(=O)C(N)=C(OC)C3=O)c(N)c(-c2ccc(OC)c(OC)c2O)c1C | -0.84% | -9.1% | 8.8% | 8.38% | -0.15% | 0.31%
O=C(O)CCCC[C@@H]1SC[C@@H]2NC(=O)N[C@@H]21 [BIOTIN] | 10.18% | -16.1% | 8.51% | 5.79% | 1.63% | -9.23%
CC(=O)O.CCC(N)Cc1c[nH]c2ccccc12 (centres undefined) [ETRYPTAMINE ACETATE] | 10.71% | -7.1% | 6.98% | 14.32% | 2.48% | -7.72%
CNC(=O)Oc1ccc(N(C)C)cc1C(C)C | 11.71% | -2.68% | 9.69% | 11.23% | -1.51% | -12.66%
CC1=CC(O)C(O)C2(C)C1CC1OC(=O)C(O)C3C(C)C(O)C4(O)OCC13C42 (centres undefined) | 9.24% | 4.24% | -0.01% | 12.12% | -0.21% | -7.24%
c1ccc2c(c1)Sc1ccccc1N2CC1CN2CCC1CC2 (centres undefined) [MEQUITAZINE] | 31.62% | 2.18% | 10.66% | 26.05% | 3.26% | -3.37%
C/C=C/CC1(CC)C(=O)NC(=S)NC1=O | -2.18% | -12.12% | -2.34% | 1.47% | 1.14% | 0.11%
CN1CCC2(O)OCCCC2C1 (centres undefined) | 3.54% | -13.99% | 3.03% | 26.78% | 1.09% | 3.57%
OCC1CN1C1CCCCC1 (centres undefined) | -3.39% | -14.33% | 0.67% | 26.1% | 2.25% | -2.3%
O=C(NCCCN1CC1)Nc1cccc2ccccc12 | -3.04% | 12.11% | -2.13% | 20.16% | 1.47% | 1.2%
CN1C(=O)NC(=O)C(/N=N/c2ccc(Cl)cc2)C1=O (centres undefined) | 11.94% | 12.18% | 3.45% | 13.9% | 1.14% | -3.1%
C[C@]12CC[C@@H]3c4ccc(OC(=O)N(CCCl)CCCl)cc4CC[C@H]3[C@@H]1CC[C@@H]2O [ESTRAMUSTINE] | 12.2% | -4.55% | -3.6% | 12.05% | 11% | -2.85%
CC(C)(C)n1cc(C(=O)c2ccccc2)cc1-c1ccccc1 | 20.55% | 13.8% | 7.58% | 11.31% | 3.13% | -8.32%
c1cc(C2N3CCCN2CC3)ccn1 (centres undefined) | 15.5% | -12.77% | 15.45% | 9% | -1.44% | -3.06%

SMILES | Inhibition [1] | Inhibition [2] | Inhibition [3] | Inhibition [4] | Inhibition [5] | Inhibition [6]
Cc1nc(C)c(C(=O)N/N=C/c2ccc(N(CCCl)CCCl)cc2)s1 | 4.54% | 12.95% | 1.76% | 6.18% | -1.16% | -8.81%
CN1C2c3ccccc3C3C4c5ccccc5C(C31)C(C2[N+](=O)[O-])N4C (centres undefined) | 16.96% | 4.34% | 9.05% | 7.01% | 2.24% | -16.47%
COc1cccc2c1C(=O)c1c(O)c3c(c(O)c1C2=O)C[C@@](O)(/C(C)=N\O)C[C@@H]3OC1CC(N)C(O)C(C)O1.Cl (some centres undefined) | -16.23% | -1.97% | 2.23% | 11.93% | -6.16% | -5.57%
CC(=O)Nc1ccc([As](=O)(O)c2ccc([N+](=O)[O-])cc2)cc1 | 12.11% | 8.34% | -3.43% | 10.87% | -1.88% | 0.38%
O=C1N[C@H]2[C@H](O)[C@H](O)[C@@H](O)[C@H](O)[C@@H]2c2cc3c(c(O)c21)OCO3 [PANCRATISTATIN] | 12.72% | 6.17% | 0.6% | 1.56% | 0.06% | -14.69%
Cc1ccc2c(c1)Oc1ccccc1N=C2 | 14.17% | 5.41% | -0.47% | 8.46% | 8.51% | -3.65%
N#CC(C#N)=Cc1ccc(C=C(C#N)C#N)cc1 | -4.05% | -13.9% | 2.09% | 11.67% | 36.5% | -3.4%
NN=C1C(Cl)=C(Cl)C(Cl)=C1Cl | -27.05% | -7.11% | -15.84% | 1.32% | 38.7% | 5.21%
O=C(Oc1ccccc1)N(c1ccccc1)c1ccccc1 | 13.05% | 1.09% | 9.21% | 3.21% | 5.51% | -11.03%
CCN(CC)c1ccc(C=C2C(=O)NC(=S)NC2=O)cc1 | -20.45% | -4.05% | -18.35% | 3.93% | 19.4% | 12.5%
CC(=O)OC1CCC2(C)C(CCC3C2CC(=O)C2(C)C3CC(N3CC3)C2C(C)=O)C1 (centres undefined) | -6.66% | -5.39% | 9.74% | 4.84% | -0.96% | -1.15%
O=[As](O)(O)c1ccc(/N=N/c2ccc(O)cc2)cc1 | -11.42% | -13.35% | 0.89% | 15.09% | 7.76% | -3.57%
COc1c(OP2(=S)OCC(C)(C)CO2)cnn(C2CCCCC2)c1=O | 22.66% | -7.99% | 17.33% | 10.42% | -1.61% | -6%
C=CCN1CC[C@]23c4c5ccc(O)c4O[C@H]2C(=O)CC[C@@]3(O)[C@H]1C5 [NALOXONE] | 11.42% | -13% | 1.67% | – | – | –
O=C(NC(=O)c1c(F)cccc1F)Nc1cc(Cl)c(F)c(Cl)c1F [TEFLUBENZURON] | 1.58% | -16.27% | 15.1% | 2.21% | -1.38% | -2.13%
C=C1C/C(=C/C)C(=O)O[C@@H]2CCN3CC=C(COC(=O)[C@]1(C)O)[C@H]23 [SENECIPHYLLINE] | 11.97% | -14.61% | -0.27% | 22.67% | -1.29% | -12.96%
CC(=O)Nc1cccc([As](=O)(c2cccc(NC(C)=O)c2)c2cccc(NC(C)=O)c2)c1 | 0.93% | 1.38% | -5.49% | 9.67% | 0.37% | -8.79%
O=C1NC(=O)C(=Cc2csc3ccccc23)C(=O)N1 | -1.57% | 11.43% | 7.83% | 15.53% | 23.9% | -17.03%
CC(C)NC1C2CCC(CC2)C1(O)c1ccc(Cl)c(Cl)c1.CS(=O)(=O)O (centres undefined) | 8.47% | -0.12% | 14.13% | 12.75% | 0.41% | -1.76%
CCCCOP(=O)(OCCCC)C1(C)CC(=O)CC(C)(C)C1 (centres undefined) | 5.73% | -6.49% | -5.15% | 23.67% | 1.05% | -15.51%
CCC1CN1P1(=O)OCC(C)([N+](=O)[O-])CO1 (centres undefined) | -8.05% | -16.64% | 2.35% | 8.08% | 0.16% | 0.43%
COc1cc2c(cc1O)CC1c3c(cc(O)c(OC)c3-2)CCN1C (centres undefined) | 8.78% | -19.02% | 10.6% | 7.6% | -2.23% | -8.59%
COc1ccc2c3c1O[C@H]1C[C@@H](O)C=C[C@@]31CCN(C)C2 [GALANTAMINE] | 2.8% | 5.17% | -15.55% | 17.41% | 7.99% | 22.63%
